Only some compounds are listed: those with a hit (about 1.2% of all), similar ones and a draw of the others.
SRC2 inh = inhibition of GAL4-SRC2 driven luciferase reporter, primary screen, SRC2 inhibitor project, cell-based, luminescence; AID 651957, 2012; HEK293 GAL4-SRC2 luciferase reporter; inhibition, % at 9 µM; hit rate 0.17% among 370,000;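 active = inhibition above the mean inhibition of all tested compounds plus 3 SD, set per campaign, cut at about 52% in these data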;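 also: 0% = DMSO treated cells and 100% = cells given Gossypol at 36 µM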
NCOA3 inh = SRC3 coactivator transcriptional activity inhibitors, primary screen, cell-based, luminescence | Nuclear receptor coactivator 3 (Homo sapiens), Q9Y6Q9 | HEK293 GAL4-SRC3 luciferase reporter | inhibition, % at 3.6 µM | hit rate 0.17% among 360,000 | AID 588352, 2011;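 active = inhibition above a per-campaign cutoff, the mean of all compounds plus 3 SD, cut at about 60% in these data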;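 also: 0% = DMSO-treated cells and 100% = gossypol-treated cells at 36 µM; higher means less SRC3-driven luciferase light from the GAL4 reporter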
NR5A2 inv ag = LRH-1 (NR5A2) inverse agonists, primary screen, cell-based, luminescence, HEK293T, StAR-luciferase reporter | hit rate 0.13% among 360,000 | LRH-1 transfected, 24 h | AID 602396, 2012 | inhibition, % at 3.6 µM | Nuclear receptor subfamily 5 group A member 2 (Homo sapiens), O00482;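 active = inhibition above the mean inhibition of all tested compounds plus 3 SD, cut at about 73% in these data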;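 also: 0% = DMSO wells and 100% = reporter-only cells lacking LRH-1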
NCOA1 inh = SRC1 coactivator transcriptional activity inhibitors, primary screen, cell-based, luminescence | Nuclear receptor coactivator 1 (Homo sapiens), Q15788 | HEK293 GAL4-SRC1 luciferase reporter | inhibition, % at 3.6 µM | hit rate 0.12% among 360,000;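 active = inhibition above the campaign mean plus 3 SD, with each screening campaign given its own cutoff, cut at about 60% in these data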;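 also: 0% = DMSO treated cells and 100% = gossypol at 36 µM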
EBV LMP1 NFkB = EBV LMP1-driven NF-kappaB luciferase reporter inhibitors, primary screen, cell-based, luminescence, single point; LMP1-induced NF-kappaB luciferase reporter cells; inhibition, % at 12.5 µM; hit rate 0.69% among 350,000; AID 504558, 2011; in the data active = inhibition above about 41%; inconclusive = no clear call, values can overlap the other calls;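 also: 0% = neutral control wells and 100% = reference inhibitor control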
Shn3 inh set2 = reduction of Shn3 3'UTR firefly luciferase signal, primary screen, Schnurri-3 inhibitor project, cell-based, Clone20 osteoblasts, set 2; Clone20 osteoblast Shn3 3'UTR firefly luciferase, 24 h; inhibition, % at 12.5 µM; hit rate 0.52% among 360,000;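 active = mean inhibition of at least 75% with every replicate also reaching 75%; inconclusive = mean inhibition at least 75% but some replicate below; inactive = mean inhibition below 75%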;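 also: 0% = median of neutral control wells and 100% = pilot-screen positive control compound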
* = called active by the depositor; ? = inconclusive; · = no result shown.

SMILES	SRC2 inh	NCOA3 inh	NR5A2 inv ag	NCOA1 inh	EBV LMP1 NFkB	Shn3 inh set2
Cc1ccc(Oc2c(C(N)=O)cc([N+](=O)[O-])cc2[N+](=O)[O-])cc1	7.9	2.2	27.2	-22.0	11.8	93.5*
CC(C)c1ccc(-c2nnn(CCC(=O)O)n2)cc1	·	49.9	53.9	58.2	44.9*	36.2
O=c1oc2cc(OCc3c(F)cccc3Cl)ccc2cc1-c1ccccn1	-23.3	-15.0	-15.5	-5.4	-29.7	-25.1
S=C(NCCCCN(Cc1ccc(Cl)cc1)c1ccc(Br)cn1)NCCCc1cnc[nH]1	40.6	60.0	95.3*	36.6	·	82.9
COC(=O)c1cc2c(c3c4ccccc4n(S(=O)(=O)c4ccc(OC)cc4)c13)C(=O)N(Cc1ccco1)C2	4.7	·	·	·	·	·
COc1ccc(C(=O)Nc2ccc(Cl)c(S(=O)(=O)Nc3ccccc3OC)c2)cc1	24.7	17.3	19.9	15.4	13.4	72.4
O=C(NCc1cccnc1)c1ccc(S(=O)(=O)N2CCCCC2)cc1	8.2	16.8	-0.7	-6.2	-11.7	-6.6
O=S(=O)(c1ccc2c(c1)C(=NO)c1cc(S(=O)(=O)N3CCCCC3)ccc1-2)N1CCCCC1	-22.3	5.8	14.3	-0.9	84.8*	97.7*
N#Cc1cnn(-c2ccccc2)c1NC(=O)CN1CCOCC1	12.4	20.3	0.9	6.6	·	-7.9
CCN1/C(=C/C=C/C=C/C=C/c2sc3ccccc3[n+]2CC)Sc2ccccc21	28.8	14.2	3.5	11.7	35.9	77.8
Cc1ccc2c(c1)[nH]c1c(N3CCN(Cc4ccccc4)CC3)ncnc12	3.2	20.5	22.5	14.1	21.7	71.6
CCOc1ccc(-n2c(SCC(=O)c3ccccc3Cl)nnc2-c2ccncc2)cc1	5.6	·	·	·	·	·
COc1ccc(C(=O)C(CN2CCOCC2)c2ccccc2)cc1F (stereo unspecified)	36.6	24.1	-14.1	16.1	74.2*	32.6
O=C(NCCc1c[nH]c2ccccc12)OCc1cn(-c2ccc(Cl)cc2)nn1	-1.2	·	·	·	·	·
CC(C)(C)c1ccc(-c2cn(-c3ccc(Br)cc3)c3[n+]2CCCS3)cc1	21.0	50.5	83.1*	51.3	27.8	80.0
CSc1nc(-c2ccc(C)cc2)nc(C(Cl)Cl)n1	·	-0.3	-24.7	-26.2	60.5*	6.6
COc1ccc(OC(=O)N2CCOCC2)cc1	-13.2	-22.7	-16.2	-16.1	-8.9	-25.5
COCCCNC(=O)C[C@@H]1C(=O)N(CCc2ccc(Cl)cc2)C2=CCCCC[C@]21C(=O)OC	2.4	·	·	·	·	·
Cc1ccc(C(=O)c2cccc(N)c2)cc1C	79.5*	31.5	23.2	27.5	27.7	1.5
COc1ccc(OC)c(CC(=O)Nc2ccc3c(c2)c(=O)n(C)n3Cc2cccc(C(F)(F)F)c2)c1	57.8*	2.5	-7.0	2.0	·	32.2
CC[C@]1(c2ccccc2OC)ON(c2ccccc2C(F)(F)F)C1=O	30.2	·	·	·	·	·
O=C1/C(=C/c2ccncc2)SC(=S)N1Cc1ccccc1	0.1	24.9	-3.4	8.0	42.6*	-0.8
COc1ccc(-c2cc3nc4n(c(=O)c3s2)CCC4)cc1	-21.4	-38.1	-111.9	-46.6	51.9*	40.6
Cc1ccc2nc(-c3ccc4c(c3)OCCO4)cn2c1	70.3*	39.2	9.8	36.8	85.4*	66.3
CCC(=O)NC(c1ccc(OC)c(OC)c1)c1cc(Cl)c2cccnc2c1O (stereo unspecified)	-1.0	7.1	-9.7	10.8	-7.5	?
SMILES	SRC2 inh	NCOA3 inh	NR5A2 inv ag	NCOA1 inh	EBV LMP1 NFkB	Shn3 inh set2
COc1ccccc1NC(=O)C(=O)N/N=C(\C)CC(=O)Nc1ccccc1C(F)(F)F	6.8	-9.5	5.5	-13.0	47.0*	-10.3
CCC(=O)c1cn(CC(=O)Nc2cccc(C)c2)c2ccccc12	15.0	11.3	-7.0	-0.2	-1.4	-1.1
CC(C)(C)C(=O)Nc1cc(S(=O)(=O)N2CCCCC2)ccc1N1CCCCC1	16.5	16.9	9.4	-5.3	-5.8	83.5*
COC(=O)c1ccc2nc(C3CCCCC3)c(Cc3ccccc3OC)n2c1	12.3	·	·	·	·	·
CC1CC2(CCCC2)Nc2ccc(F)cc21 (stereo unspecified)	-4.7	4.0	1.4	-14.6	-12.3	7.0
CCCCCCCCN1C(=O)[C@@H](CC(=O)NCCCN2CCCC2=O)C[C@@]2(C(=O)OC)C1=C[C@H](C(C)(C)C)O[C@@H]2C	-3.7	·	·	·	·	·
COc1cc(SC)ccc1C(=O)Nc1ccc(Br)cn1	-48.7	23.5	-67.6	-42.7	50.9*	75.4
Cc1cccc(C)c1NC(=O)CNC(=O)c1cn(-c2ccccc2)nc1-c1ccccc1	3.8	18.2	-5.4	-40.7	-5.3	-8.2
COc1cc(Cl)cc(C(c2c(C(=O)O)[nH]c3ccccc23)c2c(C(=O)O)[nH]c3ccccc23)c1O	5.4	0.8	9.6	-6.1	48.4*	-0.6
COc1ccc(C=Cc2ccc3ccccc3n2)c(OC)c1	11.9	4.1	-20.5	-5.7	44.6*	33.1
COC(=O)C1CN(CCc2ccccc2)CCS(=O)(=O)N1Cc1ccccc1F (stereo unspecified)	1.2	·	·	·	·	·
CC1CC(C)(C)Nc2ccc(OC(=O)c3ccco3)cc21 (stereo unspecified)	58.4*	19.8	5.8	-5.3	25.2	50.5
CC(/C=N/n1c(-c2cccnc2)n[nH]c1=S)=C\c1ccccc1	-3.5	9.0	-10.6	21.1	4.0	11.2
Cc1cc(C)c(OCCn2ccnc2)c(C)c1	11.3	-18.2	9.1	-2.8	72.8*	-6.8
CCCC(=O)NC(c1ccccc1OC)c1ccc2cccnc2c1O (stereo unspecified)	·	53.2	80.0*	39.0	70.6*	87.8*
CN(Cc1cnc2nc(N)nc(N)c2n1)c1ccc(C(=O)NC(CCC(=O)O)C(=O)O)cc1 (stereo unspecified)	4.4	83.2*	79.3*	78.3*	29.5	45.2
O=C1CC(C(=O)Nc2ccc(Br)cc2)C2(CCCC2)O1 (stereo unspecified)	14.4	·	·	·	·	·
C/C(=N/NC(=O)c1cc(C2CC2)[nH]n1)c1cccs1	-25.2	-46.0	-154.4	-73.4	60.3*	48.9
CCOC(=O)c1c(C)[nH]c(/C(C)=N/O)c1C	-1.2	-6.0	12.7	-3.8	-1.8	-11.0
Cc1cccc(CS(=O)(=O)c2nnc([C@H](Cc3ccccc3)NC(=O)OC(C)(C)C)o2)c1	·	9.3	-4.9	-26.9	-28.0	96.9*
O=C(c1ccccc1F)N1CCCc2ccccc21	-8.6	3.7	-18.2	-60.6	-8.2	16.5

Compound activity (PubChem BioAssay)
